TEAD-YAP block: TEAD-YAP interaction inhibition, primary screen, TEAD-YAP interaction inhibitor project, luminescence, HEK-TIYL cells. TEAD-Gal4/YAP UAS-luciferase luminescence. inhibition, % at 9.12 µM. 640,000 compounds, 1.4% hits; in the data active means inhibition above about 32%
GPR151 ag: activators of human GPR151, primary screen, cell-based, PathHunter beta-arrestin, luminescence. G-protein coupled receptor 151 (Homo sapiens), Q8TDV0. activation, % at 11.2 µM. AID 1508602, 2020. PathHunter beta-arrestin GPR151 cells. 650,000 compounds, 1% hits; in the data active means activation above about 4.9%
Target sequence (Q8TDV0 whole entry, looked up): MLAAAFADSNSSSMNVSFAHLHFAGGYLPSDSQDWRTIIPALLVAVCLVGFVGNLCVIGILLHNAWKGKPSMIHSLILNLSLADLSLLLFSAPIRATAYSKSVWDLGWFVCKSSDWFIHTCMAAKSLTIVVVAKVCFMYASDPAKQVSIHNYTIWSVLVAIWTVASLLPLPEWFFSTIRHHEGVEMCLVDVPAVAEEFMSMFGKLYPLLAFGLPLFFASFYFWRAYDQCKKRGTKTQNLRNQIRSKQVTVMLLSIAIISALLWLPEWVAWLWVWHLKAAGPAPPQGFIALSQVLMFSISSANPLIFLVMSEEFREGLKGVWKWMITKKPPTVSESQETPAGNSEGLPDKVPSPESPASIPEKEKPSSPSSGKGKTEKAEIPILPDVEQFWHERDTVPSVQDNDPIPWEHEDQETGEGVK
FBW7 activator: FBW7 E3 ligase activators, primary screen, biochemical, AlphaScreen, human | AlphaScreen FBW7–phospho-cyclin E peptide binding, activator screen | normalized activity (activation), % at 26.1 µM | 650,000 compounds, 0.13% hits | AID 1259310, 2017; in the data active means normalized activity above about 1.9%;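 further: purified mutant Fbw7 with reduced substrate affinity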
MITF inh: MITF inhibitors, primary screen, biochemical, AlphaScreen, human; AlphaScreen MITF homodimerization, bead proximity signal; inhibition, % at 2.6 µM; 650,000 compounds, 0.91% hits; in the data active means inhibition above about 50%
Large screens that a line does not name were inactive; ! = a repeat was not active. Compounds with a hit are over-represented: about 3.5% of the library has one in this group of screens.

O=C(Nc1cccnc1)c1ccc(CN2CCN(c3ccccc3)CC2)cc1	none
Cc1ccc(C)n1-c1ccc(Br)cc1C(=O)O	MITF inh 82
O=C(NCCOc1ccc(F)cc1)c1ccc(Cn2ccnc2)cc1	none
CCCNS(=O)(=O)c1ccc2[nH]c3c(c2c1)CCCC3	none
O=C(CN1CCN(Cc2ccccc2Cl)CC1)N/N=C\c1c(O)ccc2ccccc12	TEAD-YAP block 74.1
Cc1cc(N2CCCC2)c(C)cc1/C=C\[N+](=O)[O-]	TEAD-YAP block 53.8
Cc1cc(NS(=O)(=O)c2ccc(NC(=O)COc3ccc4ccccc4c3)cc2)no1	none
Nc1ccc2oc(-c3cc(Cl)ccc3Br)nc2c1	TEAD-YAP block 48
Cc1ccc(C(=O)COC(=O)CN2C(=O)C3C4CCC(C4)C3C2=O)cc1[N+](=O)[O-] (centres undefined)	none
CN(Cc1nc(-c2ccc(Br)cc2)no1)S(=O)(=O)c1ccc(Cl)cc1	none
O=C(NNC(=O)c1nn(-c2ccc(Cl)cc2)cc1O)c1ccccc1F	none
CCn1nc(C)cc1C(=O)Nc1nc(-c2ccc(C(C)C)cc2)cs1	TEAD-YAP block 38
CC(=O)N1CCN(Cc2ccc3c(c2)CN(Cc2ccc(Cl)cc2)CCO3)CC1	TEAD-YAP block 47
CC(=O)NC1CCN(C(=O)Nc2ccccc2)CC1	FBW7 activator 2.1
C=CCOc1ccc(C(=O)NCCOC)cc1	none
COc1ccc(Nc2nc(-c3sc(C)nc3C)cs2)cc1	TEAD-YAP block 42
CCNC(=O)c1ccc2[nH]c(C)c(C)c2c1	none
CCOc1ccc(Nc2c(C(=O)N3CCOCC3)cnc3ccccc23)cc1	TEAD-YAP block 42
CCCNc1nc(N2CCOCC2)nc2c1ncn2-c1ccsc1	TEAD-YAP block 50
Cc1nc2cc(NC(=O)N3c4ccccc4CC3C)ccc2n1C (centres undefined)	TEAD-YAP block 37
COC(=O)c1cc(C(=O)N2CCN(c3cccc(Cl)c3)CC2)cc([N+](=O)[O-])c1	TEAD-YAP block 63
NC(CO)C(=O)N/N=C/c1ccc(O)c(O)c1O (centres undefined)	MITF inh 96
Nc1ncnc(N2CCCCC2)c1[N+](=O)[O-]	TEAD-YAP block 37.5
O=C(Nc1nccs1)c1cc([N+](=O)[O-])ccc1Cl	TEAD-YAP block 45
COc1ccc(C2=NN(C(=O)CSc3nnc(CNC(=O)c4cc(OC)cc(OC)c4)n3C)C(c3ccc(F)cc3)C2)cc1 (centres undefined)	none
O=C1CC(c2ccc3c(c2)OCO3)Sc2nc3ccccc3n21 (centres undefined)	TEAD-YAP block 76
Cc1ccc(Oc2cc(F)nc(N)n2)c(C)c1	none
COc1cccc(-n2c(SCC(=O)Nc3ccccc3Cl)nc3n[nH]c(C)c3c2=N)c1	none
COc1ccc(-c2nc(CSCC(=O)NCC(OC)OC)c(C)o2)cc1	none
CC(=O)NC(c1ccc(C)cc1)c1ccc2cccnc2c1O (centres undefined)	TEAD-YAP block 85, MITF inh 51
Oc1ccc2nc(-c3ccccc3)oc2c1	TEAD-YAP block 70
OC1CCN(Cc2ccccc2Cl)CC1	none
COc1cc(C(=O)NC2CCCCCCC2)c([N+](=O)[O-])cc1OC	none
Cc1nn(C)c(C)c1-c1cccc(C(=O)Nc2ccc(N3CCOCC3)cc2)n1	TEAD-YAP block 45
N#C/C(=C\c1ccc(O)c(O)c1)C(=O)NCCCNC(=O)/C(C#N)=C/c1ccc(O)c(O)c1	MITF inh 96
CCN1CCN(C(c2ccccc2)c2nnnn2C2CCCCC2)CC1 (centres undefined)	TEAD-YAP block 39.2
CCOC(=O)c1ccccc1N=Cc1c(O)n(Cc2ccccc2Cl)c(=O)[nH]c1=O	none
Cc1ccnc(Nc2nc(-c3cccs3)cs2)c1	none
Cc1nc(CN2CCN(C(=O)CCl)CC2)cs1	TEAD-YAP block 48
COc1cccc(C(=O)Nc2cccc(OC(=O)c3ccc(C)c(S(=O)(=O)N4CCOCC4)c3)c2)c1	TEAD-YAP block 36
O=C(COc1ccc(Cl)cc1)Nc1nccs1	none
COc1ccc2occ(C(=O)COc3ccc(Br)cc3C#N)c2c1	TEAD-YAP block 57
COc1cccc(-c2nnc(SCC(=O)Nc3cc(Cl)ccc3OC)n2-n2cccc2)c1	TEAD-YAP block 52.0
O=[N+]([O-])c1ccc(Cl)c(S(=O)(=O)N2CCOCC2)c1	none
CC1(Cc2ccccc2)C(=O)Nc2ccc(-c3cccnc3)cc21 (centres undefined)	none
O=C(c1nc2sccn2c1CN1CCC(C2CCCCC2)C1)N1CCCCC1 (centres undefined)	none
CC(C)CC(=O)Nc1ccc(S(=O)(=O)N2CCC(c3nc4ccccc4[nH]3)CC2)cc1	TEAD-YAP block 34
O=C(O)c1ccc(CN2CCN(c3ccc([N+](=O)[O-])cc3)CC2)cc1	none
COc1cccc2cc(C(=O)Nc3cccc(C(=O)O)c3)c(=O)oc12	none
N#CCCn1cc(/C=N/O)c(-c2ccccc2)n1	none
CCc1n[n+](CC(=O)c2ccc3c(c2)OCCO3)c(N)s1	TEAD-YAP block 63
O=C(COc1ccccc1)Nc1cc([N+](=O)[O-])ccc1O	TEAD-YAP block 56.3
COc1ccccc1-n1c(SCC2OCCO2)nc2c(sc(=S)n2-c2ccccc2C)c1=O	none
COc1ccc(C(=O)Nc2ccnn2C2CCN(C(=O)c3ccc(C)cc3)CC2)cc1	none
O=C(CCc1nnc(Cc2c[nH]c3ccccc23)o1)NCCn1ccc2ccccc21	FBW7 activator 2.3
CCOCCOC(=O)c1[nH]c2c(c1C)C(=O)CC(c1cccs1)C2 (centres undefined)	TEAD-YAP block 54.0
O=C(O)c1ccc2c(c1)[C@@H]1C=CC[C@@H]1[C@H](c1c(F)cccc1Cl)N2	TEAD-YAP block 39.9
Cc1[nH]c2ccc(-c3nnc(SCC(=O)N(C(C)C)C(C)C)o3)cc2c1C	TEAD-YAP block 36
N#Cc1cc2cc3c(cc2nc1NCCCNC(=O)Cc1ccccc1)OCO3	TEAD-YAP block 34
CC(C)c1nc2ccccc2c2nn(CC(=O)N3CCNC(=O)C3(C)C)c(=O)n12	none
C#CCOc1ccc(/C=C2/C(=O)ON=C2C)cc1	MITF inh 58
CCOC(=O)/C(C#N)=C\Nc1ccc(Cl)cc1	none
CCOc1cc(C=C2C(=O)NC(=O)NC2=O)cc(Cl)c1OCc1cccc(F)c1	none
Cc1oc(-c2cccc(Cl)c2)nc1CSCC(=O)NC1CC1	none
O=C(Nc1ccc2[nH]ncc2c1)[C@H](O)c1ccc(Br)cc1	none
Cc1cc(C(=O)COC(=O)c2cccc(N(C)C)c2)c(C)n1CC1CCCO1 (centres undefined)	TEAD-YAP block 38.4
Cc1cc(/C=N/Nc2nc3ccccc3s2)c(C)n1C1CC1	TEAD-YAP block 57

Source: PubChem BioAssay (The Scripps Research Institute Molecular Screening Center)
